Records with an inconclusive call do not appear. Active and inactive are the calls of the source. The call rests on the fitted dose curve; in most records, active means well fitted curve in the direction sought with a large enough effect; inconclusive means small, poorly fitted or top-dose-only effect, or another doubt; inactive means no such curve, though single readings can be large or run the other way.
target: Protein phosphatase 1D (Homo sapiens) (UniProt O15297); test: Rhodamine-PBP qHTS Assay for Modulators of WT P53-Induced Phosphatase 1 (WIP1) (AID 1347425); settings: recombinant WIP1, Rhodamine-PBP phosphate fluorescence, real-time; series mostly up to 57.5 µM
Text: Assay Provider (PI): Nathan Coussens Ph.D.
National Center for Advancing Translational Sciences (NCATS), Rockville, MD
National Institute of Health (NIH), Bethesda, Maryland
WT P53-Induced Phosphatase 1 (WIP1) is a member of the magnesium-dependent serine/threonine protein phosphatase (PPM) family and is induced by P53 in response to DNA damage. In several human cancers, the WIP1 protein is overexpressed, which is generally associated with a worse prognosis. Although WIP1 is an attractive therapeutic target, no potent, selective, and bioactive small-molecule modulator with favorable pharmacokinetics has been reported. Phosphatase enzymes are among the most challenging targets for small molecules because of the difficulty of achieving both modulator selectivity and bioavailability. Another major obstacle has been the availability of robust and physiologically relevant phosphatase assays that are suitable for high-throughput screening.
Here, we describe two orthogonal biochemical WIP1 activity assays that utilize phosphopeptides from native WIP1 substrates. We optimized a RapidFire MS assay to quantify the enzymatically dephosphorylated peptide reaction product in a 384-well format. Additionally, a redshifted Rhodamine-PBP fluorescence assay was optimized in a 1,536-well format to enable real-time WIP1 activity measurements through the detection of the orthogonal reaction product, Pi. We validated these two optimized assays by quantitative high-throughput screening against the National Center for Advancing Translational Sciences (NCATS) Pharmaceutical Collection and used secondary assays to confirm and evaluate inhibitors identified in the primary screen.
SEQUENCE No. (e.g., 1, 2, 3, etc.); […] (e.g., Cells, Incubation, Reagent, etc.); VALUE; DESCRIPTION
1; Reagent; 3 uL; WIP1 (6.7 nM), Rh-PBP (13.3 uM), columns 1-48
3; Library Compounds; 23 nL; NCATS Pharmaceutical Collection, column 5-48
4; Control Compounds; DMSO in column 2, GSK2830371 (57.5 uM, final) in 3-fold serial dilutions in column 3, GSK2830371 (1.15 uM, final) in column 4
5; Time; 1 hr; incubation
6; Detection; fluorescence (f0); ViewLux, excitation filter = 525 nm, emission filter = 598 nm
7; Reagent; 1 uL; VEPP-pS-QETFS (40 uM), columns 2-48
8; Detection; fluorescence (f1); ViewLux, excitation filter = 525 nm, emission filter = 598 nm
NOTES (numbers refer to sequence above)
1 & 2; Black medium binding Greiner 1536-well plates (# 789176-F); assay buffer: 50 mM Tris-HCl pH 7.5, 30 mM MgCl2, 1mM TCEP, 0.1 mM EGTA, 75 ug/mL BSA; dispensed with a BioRaptr liquid handler (Beckman Coulter).
3 & 4; Kalypsys pintool (equipped with 1536 pinhead, Wako USA) transfer. Tip wash sequence: DMSO, methanol, 3 sec vacuum dry.
5; Room temperature incubation.
7; VEPPL-pS-QETFS in assay buffer dispensed with a BioRaptr; final reaction conditions: 5 nM WIP1, 10 uM VEPPL-pS-QETFS, 10 uM Rh-PBP, 50 mM Tris-HCl pH 7.5, 30 mM MgCl2, 1 mM TCEP, 0.1 mM EGTA, 75 ug/mL BSA.
8; Measurement taken at 1 min intervals for 11 min. Delta readout = f1 - f0.

Chain of Protein phosphatase 1D (Homo sapiens) (O15297 whole entry, looked up): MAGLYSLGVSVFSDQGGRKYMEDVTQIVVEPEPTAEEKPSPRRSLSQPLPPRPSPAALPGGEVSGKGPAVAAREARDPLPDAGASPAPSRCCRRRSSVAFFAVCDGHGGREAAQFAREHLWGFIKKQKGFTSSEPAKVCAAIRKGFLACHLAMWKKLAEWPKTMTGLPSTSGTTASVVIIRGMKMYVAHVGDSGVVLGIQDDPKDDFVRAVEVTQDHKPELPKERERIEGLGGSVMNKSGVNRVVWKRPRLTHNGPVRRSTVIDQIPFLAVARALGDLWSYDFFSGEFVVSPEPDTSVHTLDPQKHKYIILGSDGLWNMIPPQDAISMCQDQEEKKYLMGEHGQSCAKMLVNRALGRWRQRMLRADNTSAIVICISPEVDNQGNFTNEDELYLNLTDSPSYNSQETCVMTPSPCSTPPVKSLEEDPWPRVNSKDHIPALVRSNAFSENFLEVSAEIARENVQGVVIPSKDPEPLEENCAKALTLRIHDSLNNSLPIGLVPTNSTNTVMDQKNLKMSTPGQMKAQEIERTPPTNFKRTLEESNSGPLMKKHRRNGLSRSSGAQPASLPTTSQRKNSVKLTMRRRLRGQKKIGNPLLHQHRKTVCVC

SMILES	outcome
C[C@]12Cc3cn[nH]c3C[C@@H]1CC[C@@H]1[C@@H]2CC[C@@]2(C)[C@H]1CC[C@]2(C)O	inactive
CCc1cc2c(s1)-n1c(C)nnc1CN=C2c1ccccc1Cl	inactive
Clc1ccc(C(c2ccc(Cl)cc2)C(Cl)(Cl)Cl)cc1	inactive
c1ccc(CN2CCNCC2)cc1	inactive
C=CCC1([C@H](C)CCC)C(=O)NC(=O)NC1=O	inactive
C#CC(O)(C=CCl)CC (stereo not given)	inactive
CCOP(=S)(OCC)Oc1ccc2c(C)c(Cl)c(=O)oc2c1	inactive
CN1C(=O)NC(=O)C(C)(C2=CCCCC2)C1=O (stereo not given)	inactive
O=C(Nc1ccc(Br)cc1)c1cc(Br)cc(Br)c1O	inactive
COc1cccc2c1C(=O)c1c(O)c3c(c(O)c1C2=O)C[C@@](O)(C(=O)CO)CC3OC1CC(N2CCOC(OC)C2)C(O)C(C)O1 (stereo not given in full)	inactive
CCC(CC)(CNC(=O)CCCO)c1cccc(OC)c1	inactive
CCN(CC)C(=O)[C@@H]1C=C2c3cccc4[nH]cc(c34)C[C@H]2N(C)C1	inactive
CC(C)(C)c1ccc(O)cc1	inactive
O=C(O)CCCc1ccc(N(CCCl)CCCl)cc1	inactive
C=CCC1(C(C)CC)C(=O)NC(=O)NC1=O (stereo not given)	inactive
CN1C(=O)CCS(=O)(=O)C1c1ccc(Cl)cc1 (stereo not given)	inactive
c1ccc2c(c1)sc1ccccc12	inactive
COc1ccc2c3c1O[C@H]1[C@H](O)CC[C@H]4[C@@H](C2)N(C)CC[C@@]341	inactive
O=C(O)c1ccc(=O)[nH]c1	inactive
C[C@@H](N)[C@@H](O)c1ccccc1	inactive

SMILES	outcome
CCN[C@H](C)Cc1cccc(C(F)(F)F)c1	inactive
C#C[C@]1(O)CC[C@H]2[C@@H]3CCC4=CC(=O)CC[C@]4(C)[C@H]3CC[C@@]21C	inactive
COC1CC(=C(c2cccs2)c2cccs2)C[N+](C)(C)C1 (stereo not given)	inactive
Clc1ccccc1N1CCNCC1	inactive
CNCC(=O)c1ccc(O)c(O)c1	inactive
CC(C)NC(C)C	inactive
NC1=NC(=O)C(c2ccccc2)O1 (stereo not given)	inactive
CC1(C)C(C=C(Cl)Cl)C1C(=O)OC(C#N)c1cccc(Oc2ccccc2)c1 (stereo not given)	inactive
O=c1[nH]oc2c1CCNC2	inactive
COC(=O)[C@@H](N)CCCN/C(N)=N/[N+](=O)[O-]	inactive
C[C@]12CCC(=O)C=C1CC[C@@H]1[C@H]3CC[C@](C)(O)[C@@]3(C)CC[C@@H]12	inactive
CC(C)(C)NCC(O)c1ccccc1Cl (stereo not given)	inactive
CN1C(=O)COc2c(C(=O)NC3CN4CCC3CC4)cc(Cl)cc21 (stereo not given)	inactive
O=C(CCCN1CCC2(CC1)C(=O)NCN2c1ccccc1)c1ccc(F)cc1	inactive
C[C@]12CC[C@@H]3c4ccc(OC(=O)N(CCCl)CCCl)cc4CC[C@H]3[C@@H]1CC[C@@H]2O	inactive
Cc1ncsc1CCCl	inactive
CCN(CCO)CCn1c(Cc2ccccc2)nc2c1c(=O)n(C)c(=O)n2C	inactive
COP(=S)(OC)Oc1ccc(SC)c(C)c1	inactive
O=[N+]([O-])O[C@H]1CO[C@H]2[C@@H]1OC[C@H]2O[N+](=O)[O-]	inactive
CC(Cc1ccccc1)N(C)Cc1ccco1 (stereo not given)	inactive
